Assay outcomes as filed in PubChem BioAssay.
This excerpt belongs to a sample that is enriched for hits.
Dicer inh – inhibitors of Dicer pre-microRNA processing, primary screen, biochemical, cat-ELCCA, chemiluminescence. Endoribonuclease Dicer (Homo sapiens), Q9UPY3. cat-ELCCA pre-miR-21 Dicer processing; hits give high values. z-score at 25 µM. hit rate 6% among 47,000. AID 1347074, 2019; in the data active = z-score above about 3, passing the limit was not always enough;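 also: higher signal means more uncleaved substrate so more Dicer inhibition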
Hits are given with their value; - = inactive.

SMILES | Dicer inh
Cc1cc(C)n2nc(C(=O)N3CCOCC3)nc2n1 | 4.4
COc1ccc(C2SCCN2S(=O)(=O)c2ccc(Br)cc2)cc1 (stereo not drawn) | 3.7
Cc1ccc(SC(=O)N/C=C/c2ccsc2)cc1 | -
Cc1ccc(C2Nc3ccccc3NC3=C2C(=O)CC(c2ccc4c(c2)OCO4)C3)s1 (stereo not drawn) | 5.42
Cc1cc(=O)n2ncnc2n1CC(=O)NN | 3.13
COc1cc(C2c3c(oc4ccccc4c3=O)C(=O)N2c2nnc(C)s2)ccc1OCCC(C)C (stereo not drawn) | -
Cc1ccnc(NC(c2cc(C)ccc2O)c2ccc3cccnc3c2O)c1 (stereo not drawn) | 11
COc1ccc(/C=C2\C(=O)Nc3ccccc32)cc1OC1CCCC1 | -
CN(C)c1ccc(-c2nc3n(n2)C(c2ccc(Cl)cc2)C2=C(CC(C)(C)CC2=O)N3)cc1 (stereo not drawn) | 3.58
CSc1c(C#N)c(-c2cccs2)nn1C | -
Cc1cc(NC(=O)CSc2nnc3c4ccccc4n(C)c3n2)no1 | -
O=S(=O)(Cc1ccc(Cl)cc1)c1ccc(C(F)(F)F)cn1 | -
Cc1ccc2nc(/C=C/c3ccco3)oc(=O)c2c1 | 10.7
O=C(c1cc(Cl)cc(Cl)c1)c1cc(Cl)cc(Cl)c1 | -
O=C(O)c1cc(-c2cc(C(=O)O)c3ccccc3n2)nc2ccccc12 | -
CCOC(=O)CN(C(=O)COc1nc(-c2ccccc2)cc(C)c1C#N)c1cccc(OC)c1 | -
O=C(Cn1nc(C(F)(F)F)c2c1CCCC2)N1CCCc2ccccc21 | -
Cc1ccc(-c2nc(=O)c3ccccc3o2)cc1 | -
CCOC(=O)c1c(NC(=O)Oc2ccccc2)sc2c1CCCC2 | -
c1cnc2sc(-n3cccc3)nc2c1 | -
Nc1ccc(N(c2ccccc2)c2ccc(N)cc2)cc1 | -
C=CC(C)(O)CC[C@]1(C)[C@H]2CC(=O)C=C(C)[C@]2(C)C[C@@H](O)[C@@H]1C (stereo partly drawn) | -
Cc1ccc(C(=O)c2ccccc2C(=O)O)cc1C | -
Cc1cc(C)nc(SCC(=O)N2c3ccccc3CCc3ccccc32)n1 | -
O=C1c2ccccc2C(=O)N1c1snnc1-c1ccc(Cl)cc1 | -
SMILES | Dicer inh
Cc1ccc(N2C(=O)C3C4C=CC(CC4)C3C2=O)c(Br)c1 (stereo not drawn) | -
COc1cc(C)nc(N(C#N)C(C)C)n1 | -
Cc1ccc(S(=O)(=O)NC(=S)NNC(C)(C)C)cc1 | -
Cn1ccnc1S(=O)(=O)/C(C#N)=C/c1ccccc1Cl | -
Cc1nc(N(C)C)c(C#N)c(C)c1[N+](=O)[O-] | -
COC(=O)c1cnn(-c2c(Cl)cccc2Cl)c1C(OC)OC | -
OC(CNC1CCN(Cc2ccccc2)CC1)C(F)(F)F (stereo not drawn) | -
C/C(=N\NS(=O)(=O)c1ccc(C)cc1)c1ccc(OCCOc2ccc([N+](=O)[O-])cc2)cc1 | -
COc1ccc(C2CC(=O)C3=C(C2)NC(C)=C(C(=O)OCC(C)C)C3c2ccncc2)cc1 (stereo not drawn) | -
S=C(NC1CC2CCC1C2)NN1C2CSC1CS2 (stereo not drawn) | -
Cc1onc(-c2ccccc2)c1C(=O)Nc1cc(C(F)(F)F)ccc1N1CCc2ccccc2C1 | -
COC(=O)CSC1=C(C#N)C(c2ccco2)C(C(=O)Nc2ccc(Cl)cc2)=C(C)N1 (stereo not drawn) | -
Cc1ccc(S(=O)(=O)Nc2nc3cc(C)c(C)cc3s2)cc1 | -
Cc1c(Sc2ccc(Cl)cc2)cnn1C(=O)c1ccccc1 | -
CC1=C(C(N)=O)C(c2ccc(O)cc2)n2nnnc2N1 (stereo not drawn) | -
COc1ccc(-c2nc3n(n2)C(=O)CC(c2ccc(Cl)cc2)S3)cc1 (stereo not drawn) | 4.5
NC(=S)N/N=C/c1c(Sc2ccc(Cl)cc2)nc2sccn12 | -
CCOC(=O)CCn1cnc2c1c(=O)n(C)c(=O)n2C | -
CCCCCn1c(C2CC(=O)N(c3ccccc3)C2)nc2ccccc21 (stereo not drawn) | 5.3
CC(C)Oc1ccccc1-c1nc(SCC(=O)c2ccc(Br)cc2)n[nH]1 | -
COC(=O)C1=C(Nc2ccc(F)c(Cl)c2)CSC1 | -
COC(=O)c1c(C)oc2cc(Br)c(OC(=O)C(C)(C)C)cc12 | -
O=C(NC(=O)c1ccc(F)c(Cl)c1)NN(Cc1c(F)cccc1Cl)c1ccccc1 | -
CCOCCOC(=O)C1=C(C)NC2=C(C(=O)CC(c3cccs3)C2)C1c1ccccc1OCC (stereo not drawn) | -
O=S(=O)(c1ccc2ccccc2c1)N1CCN(Cc2ccc3c(c2)OCO3)CC1 | 6.6
SMILES | Dicer inh
CN(C)CCN1C(=O)C(=O)/C(=C(/O)c2ccccc2)C1c1ccc(Br)cc1 (stereo not drawn) | -
CC(C)CNC(=O)c1sc(=S)n(-c2ccc(Cl)cc2)c1N | -
CC(C)(C)c1ccc(NC(=S)Nc2ccccn2)cc1 | -
CCS(=O)(=O)c1ccc2oc(=O)[nH]c2c1 | -
COc1ccccc1-n1cnc2cc(NCc3ccco3)ccc21 | 6.5
C#CCSc1ncc(-c2ccc(Cl)cc2)n1C | -
C#CCOc1ccc(Cl)cc1C1C2=C(CCCC2=O)NC2=C1C(=O)CCC2 | -
COc1ccccc1OCC(=O)O | -
CN(C(=O)c1cnc(Oc2ccc(Cl)cc2)cc1C(F)(F)F)c1ccc(Cl)c(Cl)c1 | -
